Experimental findings from PubChem BioAssay (NCI) are described below.

Several values for one entry are separate records, joined by “and”; a condition that tells them apart may be missing. Identical values can stand only once. This is part of a sample that, as a whole, favours compounds with a hit. Of some 83,000 tested, about 20% had one in any assay.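 Results are percent growth after 48 hours of single-concentration exposure. 100 means growth as in untreated cells, lower positive values show inhibition; negative values down to -100 show cell death.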 A number with no mark means an inactive call. Activity calls are given as the source filed them. How the source made its calls: active means growth percent below 10; inactive means the rest.

Among the test systems are T-47D breast; BT-549 breast; MDA-MB-435 melanoma; SW-620 colon; MCF7 breast; HCT-116 colon; HCC-2998 colon; KM12 colon; MDA-MB-468 breast.
Assay in all cases: NCI-60 one-dose screen, 48 h (100 = growth as untreated, 0 = no growth, -100 = all killed)

For the molecule `COC(=O)c1cc(C(C)=O)n2c3ccccc3c3ccccc3c12`, the growth in the assay on T-47D breast (10 µM unless noted) is 54.6%; with BT-549 breast (10 µM unless noted) it was 38.5%; in the assay with MDA-MB-435 melanoma (10 µM unless noted) it was 93%; in the assay on SW-620 colon (10 µM unless noted) it was 89.3%; in the assay on MCF7 breast (10 µM unless noted), 59.6%; in the assay with HCT-116 colon (10 µM unless noted), 50.3%. The figures for the growth in the assay with HCC-2998 colon (10 µM unless noted) and in the assay on KM12 colon (10 µM unless noted) were 91.4% and 86%, respectively.

In the case of `CCCCC[C@@H]1C/C=C(\C)[C@@H](O)C(C)(C)C(=O)[C@@H](C)/C=C(\C)[C@@H]2C[C@H](O)C[C@](O)(CC(=O)O1)O2`, the growth is 13.5% with T-47D breast (10 µM unless noted); 18.8% in the assay with BT-549 breast (10 µM unless noted); 24% in the assay on MDA-MB-435 melanoma (10 µM unless noted); 47.3% with SW-620 colon (10 µM unless noted); 7.53% (active) with MCF7 breast (10 µM unless noted); 43% in the assay on HCT-116 colon (10 µM unless noted). Also, the figures for the growth with HCC-2998 colon (10 µM unless noted) and in the assay with KM12 colon (10 µM unless noted) were 57.1% and 44.6%, respectively.

Regarding `Nc1cccc(-n2c(COc3ccc(I)cc3)nc3ccccc32)c1`, the growth in the assay on T-47D breast (10 µM unless noted) is 54.6% and 99.2%; in the assay with BT-549 breast (10 µM unless noted), 92.6% and 99.7%; in the assay with MDA-MB-435 melanoma (10 µM unless noted), 95.9% and 99.7%; in the assay with SW-620 colon (10 µM unless noted) it was 86.3% and 104%; in the assay on MCF7 breast (10 µM unless noted), 67.9% and 98.9%; with HCT-116 colon (10 µM unless noted) it was 76% and 102%. The growth in the assay on HCC-2998 colon (10 µM unless noted) is 118% and 113%; with KM12 colon (10 µM unless noted), 87.9% and 99.6%.

As to `CC1=C(C)C(=O)C(NCCN2CCOCC2)=C(Br)C1=O`, the growth in the assay on T-47D breast (10 µM unless noted) was -58.6% (active); with BT-549 breast (10 µM unless noted), 87.4%; with MDA-MB-435 melanoma (10 µM unless noted) it was -87.5% (active); in the assay with SW-620 colon (10 µM unless noted), 32.7%; in the assay with MCF7 breast (10 µM unless noted) it was 10.3%; in the assay with HCT-116 colon (10 µM unless noted), -75.5% (active). In addition, the values for the growth in the assay on HCC-2998 colon (10 µM unless noted) and with KM12 colon (10 µM unless noted) were 101% and 94.2%, respectively.

As to `NS(=O)(=O)c1ccc(N2N=C(c3ccc(NC(=O)Nc4ccccc4)cc3)CC2c2ccc(Br)cc2)cc1` (configuration not stated), the growth in the assay with T-47D breast (10 µM unless noted) is -73.8% (active); in the assay with BT-549 breast (10 µM unless noted) it was -81.1% (active); in the assay on MDA-MB-435 melanoma (10 µM unless noted), -93.8% (active); in the assay on SW-620 colon (10 µM unless noted), -3.46% (active); with MCF7 breast (10 µM unless noted), -79.1% (active); with HCT-116 colon (10 µM unless noted), -68.1% (active). The figures for the growth in the assay with HCC-2998 colon (10 µM unless noted) and with KM12 colon (10 µM unless noted) were -100% (active) and -15.7% (active), respectively.

For `CC/C(=C(\c1ccc(O)cc1)c1ccc(OCCNC)cc1)c1ccccc1`, the growth is 59.6% with T-47D breast (1 µM); 44.8% with T-47D breast (10 µM); 91.4% in the assay on BT-549 breast (1 µM); 74.4% in the assay with BT-549 breast (10 µM); 104% in the assay on MDA-MB-435 melanoma (1 µM); 74.5% with MDA-MB-435 melanoma (10 µM). Besides, the growth with SW-620 colon (1 µM) is 107%; in the assay with SW-620 colon (10 µM) it was 89.9%; in the assay on MCF7 breast (1 µM) it was 24.9%; in the assay with MCF7 breast (10 µM), 25.8%; with HCT-116 colon (1 µM) it was 93.2%; in the assay with HCT-116 colon (10 µM), 62.4%. Moreover, the growth is 106% with HCC-2998 colon (1 µM); 56.7% in the assay on HCC-2998 colon (10 µM); 101% in the assay with KM12 colon (1 µM); 65.9% in the assay with KM12 colon (10 µM); 95.6% in the assay with MDA-MB-468 breast (1 µM); 72.4% with MDA-MB-468 breast (10 µM).

For the molecule `CN(C)c1nc(NCCNS(=O)(=O)c2ccc(C(=O)/C=C/c3ccc(C(F)(F)F)cc3)cc2)nc(N2CCOCC2)n1`, the growth was -61.2% (active) in the assay with T-47D breast (10 µM unless noted); -20.8% (active) in the assay on BT-549 breast (10 µM unless noted); -59.4% (active) with MDA-MB-435 melanoma (10 µM unless noted); -76.7% (active) in the assay with SW-620 colon (10 µM unless noted); -84.5% (active) in the assay on MCF7 breast (10 µM unless noted); -91.4% (active) in the assay with HCT-116 colon (10 µM unless noted). The growth with HCC-2998 colon (10 µM unless noted) was -97.6% (active); in the assay on KM12 colon (10 µM unless noted), -80.7% (active).

Regarding `N#Cc1cc(-c2ccc3ncnc(N4CCc5cc(F)c(Cl)cc54)c3c2)cnc1N`, the growth is 25.8% with T-47D breast (10 µM unless noted); 9.67% (active) with BT-549 breast (10 µM unless noted); 39.2% with MDA-MB-435 melanoma (10 µM unless noted); 25.2% in the assay with SW-620 colon (10 µM unless noted); 4.81% (active) in the assay on MCF7 breast (10 µM unless noted); 33.2% with HCT-116 colon (10 µM unless noted). In addition, the growth in the assay with HCC-2998 colon (10 µM unless noted) is 50.1%; in the assay with KM12 colon (10 µM unless noted) it was 67.2%.

As for `CC/C(=C(/c1ccc(O)cc1)c1ccc(OCCN(C)C(=O)CCOCCNC(=O)Cc2ccc3c(c2)CN([C@@H]2CCC(=O)NC2=O)C3=O)cc1)c1ccccc1`, the growth in the assay with T-47D breast (1 µM) was 20.9%; in the assay on T-47D breast (10 µM), 25%; in the assay with BT-549 breast (1 µM) it was -12.9% (active); in the assay with BT-549 breast (10 µM) it was -25.9% (active); in the assay on MDA-MB-435 melanoma (1 µM) it was 104%; in the assay with MDA-MB-435 melanoma (10 µM) it was 85%. The growth in the assay with SW-620 colon (1 µM) is 70.6%; in the assay with SW-620 colon (10 µM), 36%; in the assay on MCF7 breast (1 µM) it was 34.7%; with MCF7 breast (10 µM) it was 31.5%; in the assay on HCT-116 colon (1 µM), 100%; with HCT-116 colon (10 µM), 92.4%. Moreover, the growth is 95.3% in the assay on KM12 colon (1 µM), 66.7% with KM12 colon (10 µM), -2.35% (active) with MDA-MB-468 breast (1 µM) and -18.2% (active) with MDA-MB-468 breast (10 µM).

For the molecule `CS(=O)(=O)Nc1cccc(-n2cnc3cc(-c4ccc(O)cc4)ccc32)c1`, the growth is 49.1% with T-47D breast (10 µM unless noted); 49.9% in the assay with BT-549 breast (10 µM unless noted); -37.6% (active) in the assay with MDA-MB-435 melanoma (10 µM unless noted); 46.2% with SW-620 colon (10 µM unless noted); 23.6% in the assay on MCF7 breast (10 µM unless noted); 33.5% in the assay on HCT-116 colon (10 µM unless noted). In addition, the growth with HCC-2998 colon (10 µM unless noted) was 63.9%; in the assay on KM12 colon (10 µM unless noted), 26.6%.

For `N#Cc1c(-c2ccc(F)cc2)nc(SCc2ccccc2)nc1N1CCNCC1`, the growth was -75.9% (active) with T-47D breast (10 µM unless noted); -97.4% (active) with BT-549 breast (10 µM unless noted); -83.6% (active) with MDA-MB-435 melanoma (10 µM unless noted); -78.7% (active) in the assay with SW-620 colon (10 µM unless noted); -84.7% (active) in the assay with MCF7 breast (10 µM unless noted); -96.9% (active) with HCT-116 colon (10 µM unless noted). Besides, the values for the growth in the assay with HCC-2998 colon (10 µM unless noted) and in the assay with KM12 colon (10 µM unless noted) were -64.6% (active) and -84.3% (active), respectively.

As for `O=C(NN1C(=O)/C(=C/C=C/c2ccc([N+](=O)[O-])o2)SC1=S)c1ccc([N+](=O)[O-])cc1`, the growth in the assay with T-47D breast (10 µM unless noted) is -60.9% (active); with BT-549 breast (10 µM unless noted), -93.2% (active); in the assay with MDA-MB-435 melanoma (10 µM unless noted), -86.9% (active); in the assay on SW-620 colon (10 µM unless noted) it was -77.7% (active); in the assay on MCF7 breast (10 µM unless noted), -61.4% (active); with HCT-116 colon (10 µM unless noted), -76.3% (active). Moreover, the growth in the assay on HCC-2998 colon (10 µM unless noted) was -94.8% (active); with KM12 colon (10 µM unless noted), -94.9% (active).

Consider `O=C(NC(=S)N1CCN(c2ncnc3c2cnn3-c2ccccc2)CC1)c1ccc(Br)cc1`, for which the growth in the assay with T-47D breast (10 µM unless noted) was 73.1%; in the assay on BT-549 breast (10 µM unless noted) it was 65.1%; in the assay with MDA-MB-435 melanoma (10 µM unless noted) it was 80.3%; in the assay on SW-620 colon (10 µM unless noted) it was 81.7%; in the assay on MCF7 breast (10 µM unless noted), 49.8%; with HCT-116 colon (10 µM unless noted), 60.3%. Moreover, the growth with HCC-2998 colon (10 µM unless noted) is 90.5%; in the assay with KM12 colon (10 µM unless noted), 92.5%.
